Source: ChEMBL document CHEMBL4513216, “Probing the Open Global Health Chemical Diversity Library for Multistage-Active Starting Points for Next-Generation Antimalarials” (ACS Infect Dis, 2020)
The whole screen tested about 69,000 compounds, of which about 8,600 (12%) showed an effect of 50% or more. This is one part of a sample in which strong results are shown more often than they occur.

tested on: Plasmodium berghei; assay: Screen against P. berghei liver stage (PbLuc), transformed with Luciferase, at 10uM; format: functional, HepG2; conditions: tested at 10 uM

Row | SMILES | INHIBITION
1 | CC(NC(=O)CCCn1cnc2ccccc2c1=O)c1ncn[nH]1 (stereo unspecified) | 11.1%
2 | CC(NCc1cccc2c1OCCO2)c1cc2c(cc1Br)OCCO2 (stereo unspecified) | 4.15%
3 | Cc1nc(C)n(CC2CCCN2CCc2cccs2)n1 (stereo unspecified) | 52%
4 | CN(C)Cc1cccc(C(=O)N2CCCC(n3cncn3)C2)c1 (stereo unspecified) | 29.2%
5 | CN(C)CCOCC1CN(C(=O)c2ccnnc2)Cc2ccnn2C1 (stereo unspecified) | 39.8%
6 | Cc1ccc(C(=O)N2CC[C@@H]3[C@H]2CCC(=O)N3c2ccccc2)o1 | 31.8%
7 | CN(Cc1cccc(F)c1)C(=O)CN1CCCC1CCc1ccccc1 (stereo unspecified) | 5.14%
8 | COc1ccc2c(c1)nc1n2[C@@H](CNC(=O)c2ccccn2)COC1 | 7.53%
9 | COc1c(CNCc2ccc(N3CCCC3)nc2)c(C(C)C)nn1C | 7.95%
10 | CCCc1nnc2sc(-c3cc(C(C)C)n[nH]3)nn12 | 35.7%
11 | CC(C)NC(=O)N1C[C@@H]2C[C@H](C(=O)NCc3ccccc3)[C@H](C1)O2 | 18.2%
12 | CC(C)C1CN(C(=O)c2ccc(C(N)=O)cc2)CCS1 (stereo unspecified) | 0.139%
13 | CC(=O)Nc1nc2c(s1)C1(CCCC1)Nc1ccccc1S2 | 41.2%
14 | CNC(=O)CCc1cc(C2CCCN2S(C)(=O)=O)nc(C)n1 (stereo unspecified) | 6.33%
15 | CC(=O)c1cccc(OCCCC(=O)N(C)Cc2cscn2)c1 | 5.68%
16 | CCC(=O)NCc1ccc(N2CCCCC2)cc1 | -0.578%
17 | O=C(Cc1ccsc1)N1CCc2ncc(Cn3cccn3)n2CC1 | 42.7%
18 | Cc1nccn1CCCC(=O)N1CCC(N(C)c2cccnn2)CC1 | 12.7%
19 | Cc1cc(C[C@@H]2CCC[C@H]2NCc2ccccc2C)on1 | 44.1%
20 | Cc1noc([C@@H](C)NCc2ccc(F)cc2)c1C(=O)O | -4.82%
21 | Cc1cc(C(=O)NCC(C)C)nn1C | 37.9%
22 | CCNC(=O)[C@@H]1C[C@H](N)CN1C(=O)CCc1ccc(C)c(C)c1 | 30.9%

Row | SMILES | INHIBITION
23 | Cn1cc(C2=CCN(CCCC(=O)Nc3ccc(C#N)cc3)CC2)cn1 | 50.4%
24 | Cc1occc1C(=O)N1CCCC2(CCN(c3ccsc3)C2=O)C1 (stereo unspecified) | 56.7%
25 | Cc1nc(=O)c(CC(=O)N2C[C@@H]3CC[C@H]2CN(C(=O)N(C)C)C3)c(C)[nH]1 | 0.547%
26 | CC(C)Cc1cc(C(=O)N2CCC(C(=O)N3CCOCC3)CC2)on1 | 31.2%
27 | COCCNC(=O)Nc1cccc2c1CCN(S(C)(=O)=O)C2 | 65.4%
28 | CC(c1cccc(Cl)c1)N(C)Cc1nc2c(cnn2C)c(=O)[nH]1 (stereo unspecified) | 15.32%
29 | Cc1ccc(CN2C[C@H](OCC3CCOCC3)[C@H]3COC[C@H]32)o1 | -59.9%
30 | COc1ccc(OC)c(C(O)CNC(=O)Nc2cc(C)nn2C)c1 (stereo unspecified) | 10.35%
31 | Cc1nc(N2CCN(C)CC2)ncc1C(=O)N1CCCCCC1 | 51.7%
32 | Cc1cc(CN2CC[C@H]3OCC[C@@]3(C(=O)NC(C)C)C2)no1 | 6.32%
33 | CN(C)c1nccc(-c2cnc(N(C)C)[nH]c2=O)n1 | 13%
34 | CCc1nc(CN(C)CC(c2cccs2)N2CCOCC2)no1 (stereo unspecified) | 36.4%
35 | CN1CCCCc2c1nc1c(c2N)CCCC1 | 53.3%
36 | O=C(c1cnco1)N1CCC(Cc2cnc3ccccc3c2)CC1 | 14.4%
37 | Cc1cnn(CC2CCCN2Cc2noc(-c3ccccc3)n2)c1 (stereo unspecified) | 23.5%
38 | Nc1nnc(CCCNc2ncnc3c2CCN(C(=O)C2CC2)C3)s1 | -45%
39 | CCc1nc(C2NC3(CCCC3)C(=O)N2CC2CC2)cs1 (stereo unspecified) | 61.6%
40 | CCNc1c(NC(=O)NC(C)C)c(=O)oc2ccccc12 | 40.3%
41 | Cc1nn(C)c2ncnc(NCC(O)CN3CCCCC3)c12 (stereo unspecified) | 7.3%
42 | Cc1cc(C)n(CC(=O)N2Cc3cnc(C(C)(C)C)nc3C2)n1 | 51.3%
43 | O=c1[nH]c(CCN2CCCCC2Cn2cccn2)nc2ccccc12 (stereo unspecified) | 36.1%
44 | COc1ncc(CN2CCCC2c2[nH]ncc2C(=O)N(C)C)cn1 (stereo unspecified) | 3.48%

Row | SMILES | INHIBITION
45 | CCn1cnnc1CNC(=O)N1CCC(OCc2ccccc2)CC1 | 23.4%
46 | Cc1nc(CN2CCC3(CCCN(Cc4cnn(C)c4)C3)C2=O)cs1 (stereo unspecified) | -0.912%
47 | Cc1nnc([C@@H]2CC[C@@H]3[C@@H](CCN3C3CCC3)O2)o1 | 23.3%
48 | COc1c(Cl)cc(Cl)cc1CN1CCC(C(N)=O)C1 (stereo unspecified) | -11.3%
49 | Fc1cnc(N2C[C@@H]3COC[C@]3(COc3ccccn3)C2)nc1 | 43.1%
50 | O=C1NC2(CCN(CC(=O)N3CCOCC3)CC2)Nc2ccccc21 | 3.5%
51 | O=C(CCc1c(F)cccc1F)N1CCCCC1Cn1cccn1 (stereo unspecified) | 15.6%
52 | OC1CCN(CCCNc2nccc(C3CCCC3)n2)CC1 | 31.4%
53 | CCc1ccc(C2CC(=O)Nc3n[nH]cc32)o1 (stereo unspecified) | 26.9%
54 | O=C(CS(=O)(=O)Cc1ccccc1)NC1CCCCNC1=O (stereo unspecified) | 5.7%
55 | CNc1snc(C)c1C(=O)N1CCCC(n2nc(C)nc2C)C1 (stereo unspecified) | 19.4%
56 | NCCc1cccc(CN2CCN(c3ccccc3)C(=O)C2)c1 | 26.8%
57 | CN(CC1CCOC1)c1ncc(Br)cn1 (stereo unspecified) | 12.8%
58 | CS(=O)(=O)N1C[C@H]2N(c3ncccn3)CCC[C@@]2(C(=O)NCC2CC2)C1 | 35.8%
59 | Nc1nc(O)cc(N2CCC(c3cc(Cc4ccccc4)n[nH]3)CC2)n1 | 47%
60 | CN(C)C(=O)c1ccc2c(c1)nc(N1CC[C@H](O)C1)n2C | 51.8%
61 | Clc1cccc(Cl)c1CNCCOc1ccccn1 | 60%
62 | Cc1ccc(CN2CCn3c(CNS(C)(=O)=O)nnc3C2)s1 | 50.9%
63 | O=C1NC2(CCNCC2)CC1c1cccnc1 (stereo unspecified) | 52.3%
64 | O=C([C@@H]1C[C@H]2[C@H](CCN2Cc2nccs2)O1)N1CCOCC1 | -1.53%
65 | CCC1=NC2(CCC(C(=O)Nc3ccc(F)cc3)CC2)C(=O)N1C (stereo unspecified) | 42.4%
66 | CCOCCCNC(=O)c1nn(CC)cc1Br | 1.86%

Row | SMILES | INHIBITION
67 | O=C(NC1CC1)[C@H]1C[C@H]2OCC[C@H]2N(CC2CCOCC2)C1 | 25.4%
68 | CCOC(=O)NCCNC(=O)c1cc2ccccc2nc1N1CCCC1 | -7.36%
69 | Cc1ccnc(NC(=O)c2cccc(OCc3nnnn3C)c2)c1 | 39.8%
70 | Cc1ccc(CN2CCN(C3CCCC3)CC2CCO)o1 (stereo unspecified) | 50.9%
71 | CC(C)C(=O)NCC(=O)NCC1CCN(c2cnn(C)c(=O)c2)CC1 | 26.1%
72 | NC(=O)CN1CCN(CC2CC2)c2ccccc21 | 58.7%
73 | Cc1csc(CCNC(=O)NC(C)Cn2cccn2)n1 (stereo unspecified) | -7.31%
74 | CN1CCN(C2CCN(CCOc3ccc(F)cc3)CC2)C1=O | 25.6%
75 | c1cc(CN2CCOCC3(CCNCC3)C2)ccn1 | 63.7%
76 | O=C(NCCCn1cncn1)c1ccc(-c2ccco2)[nH]c1=O | 56.3%
77 | CC(C)NC(=O)N1CCC2(CC(=O)N(c3cccc(C#N)c3)C2)C1 (stereo unspecified) | 66.5%
78 | CC(C)c1nccc(CN(C)Cc2cnn(-c3ccccc3)c2)n1 | 51.7%
79 | Cn1ncc(NCc2cc(F)cc(F)c2)c(Cl)c1=O | 8.48%
80 | OCCN1CCN(Cc2cc(Cl)cc3cccnc23)CC1 | 42.7%
81 | CC(=O)N(C)C1CCN(c2ncc3c(n2)CCN3c2ccccc2)C1 (stereo unspecified) | 9.4%
82 | CNC(=O)[C@@H]1[C@@H](c2ccccc2)CN2CCN(Cc3cc(C)no3)C[C@H]12 | 31.3%
83 | OCCN(Cc1ccccc1)Cc1ccsc1 | 3.96%
84 | Cc1cc(C2CCCN2C(=O)c2csc(-c3cnn(C)c3)n2)on1 (stereo unspecified) | -1.445%
85 | CN(C(=O)CCc1ccsc1)S(C)(=O)=O | 37.4%
86 | Cc1c(C(=O)N(C)c2ccccc2)cccc1N(C)S(C)(=O)=O | 22.07%
87 | O=C(NCc1cccc(F)c1)N1CCc2ncnc(NC3CC3)c2CC1 | 16.8%
88 | CCN(Cc1ccc2c(c1)OCCO2)C(=O)c1ccc(C)[nH]c1=O | -4.43%

Row | SMILES | INHIBITION
89 | CN(Cc1ccco1)[C@@H]1CN(Cc2cccnc2)C[C@@H]2CCCO[C@@H]21 | 30.4%
90 | CN(C)c1ncc(CN2CCOC(C(=O)Nc3ccccc3)C2)cn1 (stereo unspecified) | 23.9%
91 | Cc1nc(CN2CCCC(c3cnccn3)C2)cs1 (stereo unspecified) | 17.8%
92 | Fc1ccc(C2CCCCN2Cc2cc(-c3ccccn3)no2)cc1 (stereo unspecified) | 51.8%
93 | Cc1cc(C)c2nc(CN3CC[C@@H](O)C3)cc(O)c2c1 | 20.1%
94 | COc1ccc(C)cc1C1(CNc2cncc(Cl)n2)CCOCC1 | -60.3%
95 | O=C(NCCc1nccs1)c1n[nH]c2c1CCC2 | -147%
96 | Cc1noc2nc(C3CCCN(Cc4cccnc4)C3)cc(C(F)F)c12 (stereo unspecified) | 41.2%
97 | CCNc1ccnc(N2CCN(Cc3ncccc3C)CC2)n1 | 51.3%
98 | COc1cc(CNCCn2ccnc2)cc2c1OCO2 | 17.4%
99 | Cc1ccc(Cc2cnc(NC(=O)C3CNC(=O)N3)s2)cc1F (stereo unspecified) | 55.5%
100 | c1csc(CCNC2CCc3ncnn3C2)c1 (stereo unspecified) | 68.8%
101 | CCN1CCOCC2(CCCN(C(=O)c3conc3C)C2)C1 (stereo unspecified) | 12.4%
102 | CCc1n[nH]c(C2CN(C(=O)c3csnn3)CCO2)n1 (stereo unspecified) | 40.4%
103 | CCCS(=O)(=O)N1C[C@@H](OCc2ccncc2)[C@H]2OCCC[C@H]21 | -7.2%
104 | CCS(=O)(=O)N1C[C@@H](O)[C@H](N2CCc3ccccc3C2)C1 | 9.98%
105 | O=C(CN1CCCC1Cn1cncn1)NCCOc1ccccc1 (stereo unspecified) | 36.1%
106 | CCCn1nnc(NCc2ccccc2OCc2ccc(Cl)cc2)n1 | -36.8%
